Our source for the AC50 and outcome values is PubChem BioAssay (EPA / NIEHS).

SMILES strings stand for the structures. Where “and” joins values, the source holds several entries; their conditions need not be identical. Identical values can stand only once. Where a structure was tested more than once in an assay, its records may differ in their call. Calls of active or inactive are those of the source. How the source made its calls: active means hit-call score of the fitted dose curve at least 0.9, where 1 is the maximum; inactive means score below 0.9.

Read-out in test [1]: Collagen IV, COL4A1 (gene 1282)
As to the kind of experiment: BSK_MyoF_CollagenIV: BioMAP Diversity Plus: MyoF Assay for Collagen IV Biomarker Activity (AID 2284247). The conditions noted are these: primary human lung fibroblasts. An outline of the steps: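 Lung fibroblasts (human primary) treated with chemicals were assayed after 24 h for Collagen IV using an ELISA, with DMSO serving as negative control and baseline for a positive-direction fit.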

Read-out in test [2]: Monokine induced gamma interferon (MIG), CXCL9 (gene 4283)
Put plainly: BSK_KF3CT_MIG: BioMAP Diversity Plus: KF3CT Assay for Monokine induced gamma interferon (MIG) Biomarker Activity (AID 2284248). The conditions noted are these: primary human keratinocytes with fibroblasts. The gist of the method: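 ELISA read-out of MIG after 24 h chemical exposure of human skin primary co-culture (keratinocytes, foreskin fibroblasts). Gain of signal relative to DMSO negative control was analysed.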

Read-out in test [3]: Vascular cell adhesion molecule 1 (VCAM1), VCAM1 (gene 7412)
Put plainly: BSK_BF4T_VCAM1: BioMAP Diversity Plus: BF4T Assay for Vascular cell adhesion molecule 1 (VCAM1) Biomarker Activity (AID 2284249). The note with it: primary human bronchial epithelial cells with fibroblasts. An outline of the steps: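 Cell-surface VCAM-1 quantified by ELISA after 24 h chemical exposure of human bronchial epithelial/dermal fibroblast co-cultures, with SRB staining in parallel wells for cytotoxicity; DMSO baseline, positive-direction fitting.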

Read-out in test [4]: Collagen I, COL1A1 (gene 1277)
As to the kind of experiment: BSK_hDFCGF_CollagenI: BioMAP Diversity Plus: hDFCGF Assay for Collagen I Biomarker Activity (AID 2284250). The conditions noted are these: primary human foreskin fibroblasts. An outline of the steps:
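Readout: Collagen I by ELISA after 24 h compound treatment of primary human foreskin fibroblasts. Endpoint analysed for increases relative to DMSO; total protein by SRB in parallel wells flagged cytotoxicity.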

Read-out in test [5]: Interferon-inducible T-cell alpha chemoattractant (ITAC), CXCL11 (gene 6373)
Put plainly: BSK_hDFCGF_ITAC: BioMAP Diversity Plus: hDFCGF Assay for Interferon-inducible T-cell alpha chemoattractant (ITAC) Biomarker Activity (AID 2284251). The conditions noted are these: primary human foreskin fibroblasts. An outline of the steps:
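I-TAC levels were read by ELISA on human dermal foreskin fibroblast primary cultures 24 h after dosing, analysed against DMSO in the positive direction. Cytotoxicity was assessed alongside by sulforhodamine B total-protein staining.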

Read-out in test [6]: Plasminogen activator inhibitor-1 (PAI1), SERPINE1 (gene 5054)
As to the kind of experiment: BSK_KF3CT_PAI1: BioMAP Diversity Plus: KF3CT Assay for Plasminogen activator inhibitor-1 (PAI1) Biomarker Activity (AID 2284252). The note with it: primary human keratinocytes with fibroblasts. The gist of the method: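 In this co-culture of primary human keratinocytes and foreskin fibroblasts, PAI-1 was measured by ELISA at 24 h and fitted upward from DMSO.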

Read-out in test [7]: Monocyte Chemoattractant Protein-1 (MCP1), CCL2 (gene 6347)
Put plainly: BSK_IMphg_MCP1: BioMAP Diversity Plus: IMphg Assay for Monocyte Chemoattractant Protein-1 (MCP1) Biomarker Activity (AID 2284253). The note with it: primary human endothelial cells with macrophages. The gist of the method:
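ELISA readout of MCP-1 at 24 hours in IMphg co-cultures of venular endothelial cells and macrophages, normalised to DMSO; parallel cultures stained with sulforhodamine B for overt cytotoxicity.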

Read-out in test [8]: Interleukin-8 (IL8), CXCL8 (gene 3576)
Put plainly: BSK_KF3CT_IL8: BioMAP Diversity Plus: KF3CT Assay for Interleukin-8 (IL8) Biomarker Activity (AID 2284254). The note with it: primary human keratinocytes with fibroblasts. The gist of the method: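 IL-8 read-out: ELISA, 24 h post-dose, human skin primary co-culture (keratinocytes + foreskin fibroblasts). DMSO = baseline; positive-direction fit.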

Read-out in test [9]: Macrophage Inflammatory Protein-1 Alpha (MIP1a), CCL3 (gene 6348)
Put plainly: BSK_IMphg_MIP1a: BioMAP Diversity Plus: IMphg Assay for Macrophage Inflammatory Protein-1 Alpha (MIP1a) Biomarker Activity (AID 2284255). The note with it: primary human endothelial cells with macrophages. The gist of the method: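 MIP-1a protein levels were quantified by ELISA after 24 h treatment of human endothelial cell–macrophage co-cultures, compared with DMSO. Parallel cultures were fixed with TCA and stained with 0.1% SRB to gauge overt cytotoxicity.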

Read-out in test [10]: Plasminogen activator inhibitor-1 (PAI1), SERPINE1 (gene 5054)
Put plainly: BSK_MyoF_PAI1: BioMAP Diversity Plus: MyoF Assay for Plasminogen activator inhibitor-1 (PAI1) Biomarker Activity (AID 2284256).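 On outcome: PAI-1 protein level measured by ELISA in fibroblast cultures; PAI-1 read 24 h after compound addition.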 The conditions noted are these: primary human lung fibroblasts. The gist of the method:
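MyoF lung fibroblasts, human primary; compound 24 h; PAI-1 ELISA; positive-direction fit vs DMSO baseline; parallel SRB total-protein staining for cytotoxicity.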

One may read the AC50 as the concentration at which the activity in the assay is half-maximal. For `C=CC(=O)OCC(F)(F)C(F)(F)C(F)(F)C(F)(F)COC(=O)C=C`, the AC50 in test [1] is 12.4 µM (active) and 14.3 µM (active); in test [2], 21.5 µM (active) and 29.6 µM (active); in test [3] it was 7.96 µM (active) and 10.9 µM (active); in [5], 6.61 µM (active) and 5.23 µM (active); in test [6], 23.3 µM (active) and 43 µM (active); in test [7], 30 µM (active). In addition, the half-maximal activity concentration (AC50) in test [8] is 17.3 µM (active) and 18.9 µM (active); in test [10], 15.4 µM (active) and 16.7 µM (active). The outcome in test [4] and in [9] was inactive.

Regarding `Cc1ccc(S(=O)(=O)OCC(F)(F)C(F)(F)C(F)(F)C(F)(F)C(F)(F)C(F)F)cc1`, the result in test [1], in test [2], in test [3], in [4], in test [5] and in [6] was inactive. The outcome in test [7], in test [8], in [9] and in test [10] was inactive.

Take `OCC(F)(F)C(F)(F)C(F)(F)C(F)F`: the outcome in test [1], in test [2], in [3], in test [4], in test [6] and in test [7] was inactive. Moreover, the outcome in test [8], in test [9] and in test [10] was inactive. Further, the AC50 in test [6] was 1.23 µM (active).

As to `O=P(O)(O)OCCC(F)(F)C(F)(F)C(F)(F)C(F)(F)C(F)(F)C(F)(F)F`, the result in test [1], in [2], in test [3], in test [4], in test [5] and in test [6] was inactive. In addition, the outcome in test [7], in test [8], in [9] and in test [10] was inactive. For the same compound, the AC50 in test [5] was 5.83 µM (active).

Consider `N=C(N)C(F)(F)C(F)(F)C(F)(F)C(F)(F)C(F)(F)C(F)(F)C(F)(F)F`, for which the result in [1], in [2], in [3], in [4], in [6] and in test [7] was inactive. In addition, the outcome in test [8], in test [9] and in [10] was inactive. Further, in [4], the AC50 was 30 µM (active).

Take `O=C(O)C(F)(F)C(F)(F)C(F)(F)F`: the outcome in test [1], in test [2], in test [3], in test [4], in test [5] and in test [6] was inactive. Also, the result in [7], in test [8], in test [9] and in test [10] was inactive.

Regarding `C=CC(=O)OCC(F)(F)C(F)(F)C(F)(F)C(F)(F)C(F)(F)C(F)(F)C(F)(F)F`, the result in test [1], in test [2], in test [3], in [4], in test [6] and in test [7] was inactive. Also, the result in test [8], in [9] and in [10] was inactive.

Turning to `OCC(F)(F)C(F)(F)C(F)(F)F`, the result in [1], in test [2], in [3], in [4], in test [5] and in test [6] was inactive. Moreover, the outcome in test [7], in [8], in test [9] and in test [10] was inactive.

Consider `C=C(C)C(=O)OCC(F)(F)C(F)(F)C(F)(F)C(F)(F)C(F)(F)C(F)(F)C(F)(F)F`, for which the outcome in test [1], in test [2], in test [3], in test [4], in test [5] and in [6] was inactive. The result in [7], in [8], in test [9] and in test [10] was inactive.

Take `O=C(Cl)C(F)(F)C(F)(F)C(F)(F)C(F)(F)C(F)(F)C(F)(F)C(F)(F)C(F)(F)F`: the AC50 in [1] was 18.7 µM (active) and 20.4 µM (active) and 21.3 µM (active); in test [3], 38.9 µM (active) and 47.4 µM (active) and 45.5 µM (active); in test [6], 41.1 µM (active) and 38.8 µM (active) and 22.7 µM (active); in [7] it was 51.4 µM (active); in test [8], 30 µM (active); in [9], 23 µM (active). In addition, the AC50 in test [10] is 30 µM (active). Moreover, the outcome in [2], in test [4], in test [7], in test [8], in test [9] and in test [10] was inactive.

In the case of `CC(C)(C)C(=O)CC(=O)C(F)(F)C(F)(F)C(F)(F)F`, the result in test [1], in [2], in test [3], in test [4], in [6] and in test [7] was inactive. In addition, the result in test [8], in test [9] and in test [10] was inactive. Also, the AC50 in [9] was 44.2 µM (active).

On to `O=S(=O)(OCCOC(F)(F)F)C(F)(F)F`, for which the result in [1], in test [2], in test [3], in test [4], in test [6] and in [7] was inactive. The result in [8], in test [9] and in test [10] was inactive.

For `O=C(O)C(F)(F)C(F)(F)C(F)(F)C(F)(F)C(F)(F)C(F)(F)C(F)(F)C(F)(F)C(F)(F)C(F)F`, the AC50 in test [1] was 8.18 µM (active) and 8.12 µM (active); in test [2] it was 49.3 µM (active) and 48 µM (active); in test [3] it was 7.76 µM (active); in test [5], 12.8 µM (active) and 5.95 µM (active); in test [6] it was 19.3 µM (active) and 13.8 µM (active); in test [7], 49.5 µM (active) and 48.9 µM (active). The AC50 in test [10] is 23.6 µM (active). The outcome in test [3], in test [4], in [8], in test [9] and in [10] was inactive.

On to `FC(F)(F)C(F)(F)CNCC(F)(F)C(F)(F)F`, for which the outcome in test [1], in test [2], in [3], in test [4], in [5] and in test [6] was inactive. Moreover, the result in test [7], in test [8], in test [9] and in test [10] was inactive.
